Sampled rows, rich in hits. Any-hit rate of the full collection: about 7.5%.
SMN2 splice up – SMN2 splice variant enhancement; HEK293 SMN2-luciferase splicing reporter, luminescence, 30-36 h; Potency, µM (titrated, usually from 46.1 µM), for inactives: at the top dose activity change, positive = activation, usual class: activators; actives 2.8% (n = 210,000); AID 1458; further: % of control where 0% means no effect; nearly all actives have a fitted effect of over 55% in size
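HEK293 cells carry an SMN2 […]–luciferase reporter in which exon 7 inclusion puts luciferase in frame. Cells were plated 10-12 h before compound addition, then incubated 30-36 h at 37C. ONE-Glo luminescence was read; sodium butyrate at 4.5 mM final served as control.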
Rab9 promoter act – activators of Rab9 promoter; Huh7 Rab9 promoter-luciferase reporter, luminescence, 24 h; Potency, µM (titrated, usually from 9.22 µM), for the others: at the top dose activation, negative = inhibition, actives largely listed as activators; actives 2.8% (n = 320,000); further: % of control where 0% means no effect; nearly all actives have a fitted effect of over 60% in size
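Measured in stably transfected Huh7 cells bearing a Rab9 promoter–luciferase construct: 24 h compound treatment at 37 °C, followed by luminescence detection.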
Luc counter – counter-screen: inhibitors of Kinase-Glo firefly luciferase; actives 0.28% (n = 200,000); Potency, µM (highest dose often 38.3 µM), without a hit: top-dose activity change, negative = inhibition, hits mostly inhibitors; Kinase-Glo luciferase, ATP luminescence, 8 min; Q27757; AID 1379; further: on the % scale 0 is the no-effect control and ±100 the full control effect; nearly all actives have a fitted effect of over 60% in size
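Compounds were added to a substrate mix at pH 7.2 (50 mM imidazole, 10 uM ATP, within the enzyme's linear range), followed by Kinase-Glo detection reagent; luminescence was measured after 8 minutes at ambient temperature.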
FLuc modulator – inhibits or activates purified firefly luciferase, miR-21 counter-screen. purified FLuc, Km substrates, luminescence inhibition. Potency, µM (highest dose often 57.5 µM), inactives show at the highest dose activity change, negative = inhibition, hits mostly inhibitors. actives 6.9% (n = 360,000);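 further: plate controls were vehicle for no effect and reference inhibitor for full effect; nearly all actives have a fitted effect of over 55% in size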
Target sequence (P08659 whole entry, looked up): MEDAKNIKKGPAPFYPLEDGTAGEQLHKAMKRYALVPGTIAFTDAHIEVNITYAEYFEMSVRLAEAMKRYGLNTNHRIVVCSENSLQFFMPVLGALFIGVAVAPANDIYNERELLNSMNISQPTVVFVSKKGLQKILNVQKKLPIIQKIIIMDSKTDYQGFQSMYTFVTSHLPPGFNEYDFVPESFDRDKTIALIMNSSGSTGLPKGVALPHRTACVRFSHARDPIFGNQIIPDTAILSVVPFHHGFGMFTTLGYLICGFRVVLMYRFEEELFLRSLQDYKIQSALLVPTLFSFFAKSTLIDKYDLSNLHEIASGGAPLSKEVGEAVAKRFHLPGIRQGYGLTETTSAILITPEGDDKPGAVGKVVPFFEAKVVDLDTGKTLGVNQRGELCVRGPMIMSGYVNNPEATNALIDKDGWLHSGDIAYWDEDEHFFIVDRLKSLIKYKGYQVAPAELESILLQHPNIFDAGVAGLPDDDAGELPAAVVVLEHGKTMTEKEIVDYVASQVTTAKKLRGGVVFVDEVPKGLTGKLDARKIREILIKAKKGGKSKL
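Purified P. pyralis luciferase, 10 nM final, with Km-level 10 uM D-luciferin and 10 uM ATP in 50 mM Tris acetate pH 7.5, 10 mM Mg acetate, 0.01% Tween-20, 0.05% BSA; 6-point qHTS titration about 60 µM downward; luminescence read.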
NPC1 promoter act – activators of NPC1 promoter; Huh7 NPC1 promoter luciferase reporter, 24 h; Potency, µM (top dose mostly 9.22 µM), without a hit: at the highest dose activation, actives largely listed as activators; actives 2.4% (n = 320,000); further: % of control where 0% means no effect; nearly all actives have a fitted effect of over 60% in size
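Huh7 cells stably carrying NPC1 promoter–luciferase, plated in Opti-MEM with 10% FBS for 2 h, were exposed to compound in DMSO for 24 h at 37 °C; luciferase reagent was added for 10 min and luminescence read.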
ELG1 genotox – genotoxicity induction in ELG1-luciferase HEK293T cells | HEK293T ELG1-luciferase reporter, luminescence, 16 h | Potency, µM (highest dose often 46 µM), inactives show at the top dose activity change, positive = activation, hits mostly activators | actives 1.3% (n = 330,000) | AID 504466; further: % of control where 0% means no effect; nearly all actives have a fitted effect of over 60% in size
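Step 1: seed 2,000 HEK293T ELG1-luciferase cells per well. Step 2: add compound or DMSO, incubate 16 hr at 37 °C. Step 3: ONE-Glo, 30 min at room temperature, read luminescence.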
Active calls of the source: *; u = inconclusive; x = no result shown. The call rests on the fitted dose curve; in most records, active means well fitted curve in the direction sought with a large enough effect; inconclusive means small, poorly fitted or top-dose-only effect, or another doubt; inactive means no such curve, though single readings can be large; an effect the other way counts as inactive or inconclusive. Potency means the concentration at half of the fitted maximal effect.

SMILES	SMN2 splice up	Rab9 promoter act	Luc counter	FLuc modulator	NPC1 promoter act	ELG1 genotox
O=C(NCCc1cccc(Cl)c1)c1cccs1	16µM*	1.8µM*	-3%	15µM*	2.2µM*	u
O=C(O)c1cc(-n2c(/C=C\c3ccc(F)cc3)nc3ccccc3c2=O)ccc1Cl	x	x	x	24µM*	x	x
CCO/N=C(\C)c1c(O)c2ccccc2n(C)c1=O	7%	9%	0%	-1%	-4%	0%
C=CCNC(=S)NC(=O)c1oc2ccccc2c1C	u	4µM*	-4%	9.5µM*	u	u
Cc1ccc(S(=O)(=O)N2CCOC2CNC(=O)C(=O)NCCCN2CCOCC2)cc1 (stereo unspecified)	x	-2%	x	-3%	-2%	0%
COc1ccc(NC(=S)Nc2ccccn2)c(OC)c1	11µM*	u	6%	u	u	u
CCC(=O)N1c2ccccc2CC1C(=O)NCCc1ccc(Cl)cc1 (stereo unspecified)	x	x	x	-1%	x	x
COc1ccc(CCNC(=O)C(=O)NCC(c2cccs2)S(=O)(=O)c2ccc(C)cc2)cc1 (stereo unspecified)	x	x	x	2%	x	x
CC(=O)c1ccc(OC(=O)CCNC(=O)c2ccccc2)cc1	x	x	x	x	x	3%
C/C(=N/NC(=O)c1ccccn1)c1ccncc1	x	u	x	17µM*	3.5µM*	u
C=CCNC(=O)c1cc(-c2ccc3c(c2)OCO3)on1	x	0.56µM*	x	2.1µM*	0.45µM*	u
S=C(NCCc1ccccc1)NN=C1CCCCCC1	13µM*	u	-2%	17µM*	u	u
O=C(Nc1ccc(N2CCCC(O)C2)cc1)c1snc2c(=O)[nH]cnc12 (stereo unspecified)	u	18%	-6%	2.1µM*	17%	u
O=C(/C=C/c1ccc(F)cc1)N1CCCN(C(=O)/C=C/c2ccc(F)cc2)CC1	-11%	17%	2%	u	3%	0%
O=C(COC(=O)CNC(=O)c1sc2ccccc2c1Cl)NC1CCS(=O)(=O)C1 (stereo unspecified)	x	2%	x	17µM*	-1%	-2%
CN(C)c1cccc(C(=O)OCC(=O)c2ccc[nH]2)c1	x	1.4µM*	x	11µM*	3.2µM*	u
CCOc1ccc(OCC)c(NC(=O)c2cc3ccccn3n2)c1	x	x	x	-15%	x	x
CC1Cc2cc(/C=C3/SC(N4CCC(C(N)=O)CC4)=NC3=O)ccc2O1 (stereo unspecified)	x	-1%	x	u	-6%	5%
Clc1cccc(N2CCN(c3ncnc4c3nc3n4CCCC3)CC2)c1	u	x	x	19µM*	x	x
O=C(NCc1cccnc1)c1ccc(COc2ccc3c(c2)CCC3)o1	-52%	-1%	1%	u	4%	-8%
CCc1ccc(C(=O)CSc2n[nH]c(-c3ccncc3)n2)cc1	-9%	-1%	0%	24µM*	-1%	-3%
CCN(CC)CCCNC(=S)Nc1ccc(Br)cc1	x	u	-15%	11µM*	u	23µM*
Cc1ccc2nc(NC(=O)COC(=O)c3ccc(Br)o3)sc2c1	5%	u	-8%	27µM*	u	1%
Cc1cc(C)cc(-n2c(SCC(=O)Nc3cccc(F)c3)nc3c([nH]c4ccccc43)c2=O)c1	x	x	x	-1%	x	x
CCOc1ccc(N=C2NC(=O)S/C2=C\c2ccc(OC)cc2)cc1	-15%	-3%	19%	3%	-2%	5%
SMILES	SMN2 splice up	Rab9 promoter act	Luc counter	FLuc modulator	NPC1 promoter act	ELG1 genotox
Cc1ccc(C(=O)Nc2ccc3c(c2)C(=O)NC3=O)cc1	x	14%	x	u	-2%	19%
CCOc1ccc(-c2nnc(SCC(=O)N3CCNC3=O)o2)cc1	x	2µM*	x	5.4µM*	2µM*	u
Brc1cccc(Nc2nc(-c3cccnc3)cs2)c1	x	21%	x	9.5µM*	u	u
COc1ccccc1C(=O)COC(=O)/C=C/c1ccccc1	x	26%	x	13µM*	26%	20%
FC(F)(F)c1cccc(N2CCN(c3nc4ccccc4n4cnnc34)CC2)c1	-36%	x	x	-4%	x	x
CCC(N=c1cc(-c2ccc(OC)cc2)oc2ccc(C)cc12)C(=O)O (stereo unspecified)	u	9%	-1%	3µM*	u	u
O=C(CSc1n[nH]c(-c2ccncc2)n1)Nc1ccc(Cl)c(Cl)c1	x	-1%	x	-19%	0%	-6%
COc1ccc(-c2nnc(-c3ccc(C)cc3)o2)cc1	x	u	x	1.9µM*	1.6µM*	u
CCOc1ccc(CNC(=O)Cn2nc(C)c3nn(-c4ccc(Cl)cc4)c(C)c3c2=O)cc1OC	x	x	x	2%	x	x
O=C(c1cccc(S(=O)(=O)N2CCCC2)c1)N1CCCC(C(F)(F)F)C1 (stereo unspecified)	x	0%	x	1%	1%	-1%
Fc1cc(F)c(NC(=S)N2CCOCC2)c(F)c1	x	-7%	x	-1%	0%	-4%
COc1cc(/C=C(\C#N)c2nc3ccc(C)cc3[nH]2)ccc1OC(C)C	-7%	x	x	-17%	x	x
COc1ccc(C2=NCC(CSc3nccc(=O)[nH]3)S2)cc1 (stereo unspecified)	8%	-1%	-3%	19µM*	2%	4%
CC(=O)Nc1ccc(NC(=O)CSc2nnc(NC(=O)c3ccc(Br)o3)s2)cc1	x	-3%	x	2.1µM*	-3%	6%
CCN=C1NN=C(c2cc(C)n(Cc3ccco3)c2C)CS1	-82%	-19%	-2%	0.21µM*	-20%	u
CCN1C(=O)CC(N2CCN(c3ccc(Cl)cc3)CC2)C1=O (stereo unspecified)	-9%	2%	12%	3%	-6%	-7%
Cc1nc(-c2ccccc2)cs1	15%	0%	-1%	-14%	-4%	0%
Cc1nc(NC(=O)CCc2ccccc2)sc1C	x	26%	x	17µM*	27%	u
CCOc1ccc(CCNC(=O)COC(=O)c2ccc[nH]c2=O)cc1OCC	x	x	x	x	x	3%
Cc1cccc(N=Nc2ccc(O)c3ncccc23)c1	-51%	-3%	-8%	11µM*	13%	12µM*
C=CCOc1ccccc1CN1CCC(Cc2ccccc2)CC1	x	-2%	x	4%	0%	-9%
COc1cc(/C=N/NC(=O)c2ccccn2)ccc1OC(=O)c1ccccc1Br	x	u	x	4.8µM*	u	-5%
Cc1ccc(C(=O)c2cn(Cc3ccccc3C)c3nc(C)ccc3c2=O)cc1	-5%	x	x	4%	x	x

Compound activity: PubChem, National Center for Advancing Translational Sciences (NCATS)
